Bioassay records from PubChem.
This is a sample that favours compounds with a hit; in the whole collection about 2.8% have one here.
PI5P4K alpha inh = blocks human PI5P4K alpha kinase activity. P48426. PI5P4Kalpha enzyme, ADP-Glo luminescence, 60 min; stronger effect = lower value. max response, %. actives 1.2% (n = 330,000); active = max response of -50% or lower; inconclusive = between -30% and -50%; inactive = -30% or higher; also: value at the top dose of about 77 µM; % is scaled to controls: 0 for no effect and ±100 for the full control effect
Target sequence (P48426 whole entry, looked up): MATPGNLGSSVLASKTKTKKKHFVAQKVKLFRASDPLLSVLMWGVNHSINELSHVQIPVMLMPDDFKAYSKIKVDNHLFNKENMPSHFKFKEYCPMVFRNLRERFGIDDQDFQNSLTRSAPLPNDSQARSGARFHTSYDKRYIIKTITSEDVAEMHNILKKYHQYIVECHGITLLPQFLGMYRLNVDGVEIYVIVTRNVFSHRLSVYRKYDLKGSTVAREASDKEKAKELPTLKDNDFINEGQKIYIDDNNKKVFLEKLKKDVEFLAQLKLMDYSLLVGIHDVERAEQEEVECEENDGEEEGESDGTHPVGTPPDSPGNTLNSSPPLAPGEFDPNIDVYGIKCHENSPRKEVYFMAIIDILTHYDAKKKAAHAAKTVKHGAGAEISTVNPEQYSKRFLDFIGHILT
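Reactions run in 0.038 M HEPES pH 7.4, 0.28 mM EGTA, 0.1% CHAPS and 5% DMSO, with PI5P4Kalpha, substrate, compound and 5 microM ATP final, one hour at room temperature. Readout is ADP-Glo luminescence.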
Pol iota inh = inhibitors of human DNA polymerase iota; Q9UNA4; Pol iota fluorescent replication assay, 10 min; Potency, µM (top dose mostly 115 µM), without a hit: at the top dose activity, negative = inhibition, most hits filed as inhibitors; actives 1% (n = 390,000); also: potency is read from the fitted curve at half-maximal effect
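Pol iota at 10 nM preincubated 15 min with compounds at room temperature; reaction started with fluorescent substrate, 50 nM final. Fluorescence read kinetically at 0 and 10 min; buffer-only wells as negative control.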
Pol beta inh = DNA polymerase beta (human) inhibition. P06746. Pol beta primer extension/strand displacement, fluorescence kinetic. Potency, µM (highest dose often 114 µM), inactives show at the top dose activity change, negative = inhibition, hits mostly inhibitors. actives 1.3% (n = 340,000). AID 485314; also: potency is read from the fitted curve at half-maximal effect; % is scaled to controls: 0 for no effect and ±100 for the full control effect
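Human Pol beta at 10 nM; strand-displacement substrate 50 nM final. Compound exposure 15 min at room temperature before start, reaction 10 min at room temperature.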
WRN helicase inh = inhibitors of human WRN helicase; Q14191; AID 651768; actives 0.46% (n = 360,000); Potency, µM (top dose mostly 114 µM), for the others: top-dose activity change, negative = inhibition, most hits filed as inhibitors; WRN helicase unwinding, fluorescent forked duplex, kinetic; also: potency is read from the fitted curve at half-maximal effect; % is scaled to controls: 0 for no effect and ±100 for the full control effect; nearly all actives have a fitted effect of over 55% in size
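Fluorescence dequenching readout, ex 525 nm/em 598 nm, kinetic mode: forked duplex DNA (100 nM final) with adjacent fluorophore and quencher unwound by WRN (20 nM final) with 2 mM ATP. Compound preincubation 15 min, room temperature.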
Pol eta inh = inhibitors of human DNA polymerase eta. Q9Y253. recombinant Pol eta, fluorescent DNA replication assay. Potency, µM (top dose mostly 114 µM), for the others: at the highest dose activity change, negative = inhibition, actives largely listed as inhibitors. actives 1.2% (n = 390,000). AID 588591; also: potency is read from the fitted curve at half-maximal effect; % is scaled to controls: 0 for no effect and ±100 for the full control effect
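Pol eta (10 nM) was preincubated with compounds for 15 min at room temperature, after which fluorescent replication substrate (50 nM final) was added to start the reaction. Fluorescence was read kinetically at 0 and 10 min.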
Pol kappa inh = DNA polymerase kappa (human) inhibition | Q9UBT6 | purified Pol kappa, fluorescent DNA synthesis assay, 10 min | Potency, µM (highest dose often 107 µM), for inactives: at the highest dose activity, negative = inhibition, most hits filed as inhibitors | actives 0.53% (n = 400,000); also: potency is read from the fitted curve at half-maximal effect; % is scaled to controls: 0 for no effect and ±100 for the full control effect
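Kinetic fluorescence screen: compound preincubated 15 min RT with 10 nM enzyme; 50 nM substrate (final) initiates; reads at 0/10 min.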
An asterisk follows results filed as active; ? = inconclusive; / = not tested or not shown; [ ] = remark or other dose. Unless noted, calls follow the shape of the dose curve; as a rule, active = well fitted curve in the direction sought with a large enough effect; inconclusive = small, poorly fitted or top-dose-only effect, or another doubt; inactive = no such curve, though single readings can be large; an effect the other way counts as inactive or inconclusive.

SMILES | PI5P4K alpha inh | Pol iota inh | Pol beta inh | WRN helicase inh | Pol eta inh | Pol kappa inh
CC(=O)c1cccc(NC(=O)COC(=O)c2ccccc2OCc2cccc(Br)c2)c1 | / | ? | / | / | / | -2.5%
Cc1ccccc1NC(=O)c1ccccc1OCC(=O)Nc1ccc(Br)cc1 | / | 10.5% | / | / | / | -13.0%
Cc1nc2ncnn2c(C)c1CCC(=O)N1CCN(c2ccccc2)CC1 | / | -2.5% | ? | / | -7.9% | -4.0%
COc1cc(NC(=O)Nc2nnc(N3CCCCCC3)s2)cc(OC)c1 | / | 32.6% | 4.8% | / | -20.6% | 1.3%
CC1=Nc2ccccc2/C1=C\c1sc(Nc2ccc(C)cc2)nc1O | -66.1* | 6.0% | -5.0% | -3.7% | -6.1% | -15.5%
O=C(O)C(O)c1ccco1 (stereo unspecified) | -60.3* | ? | 2.24µM* | 50.1µM* | 3.55µM* | 20µM*
O=S(=O)(NCCc1nnc2ccc(SCc3ccccc3Cl)nn12)c1ccccc1 | / | 41.0% | 0.9% | / | -22.6% | -0.4%
Cc1ccc(SCc2cc(=O)c3c(=O)n(-c4ccccc4)[nH]c3[nH]2)cc1 | -61.8* | 22.4µM* | 35.5µM* | ? | -2.6% | ?
CCOc1ccc(C(=O)Nc2ccc3nc(Nc4cccc(C(F)(F)F)c4)cc(C)c3c2)cc1OCC | / | 25.5% | -22.8% | / | -27.1% | -8.7%
O=C1C(Cl)=C(NCCCO)C(=O)c2ccccc21 | -3.6 | -7.8% | -8.6% | -11.2% | -19.6% | -15.0%
CCCC1=NN2C(=N)/C(=C\c3ccc(OCCOc4ccc(NC(C)=O)cc4)c(OC)c3)C(=O)N=C2S1 | -13.2 | 62.0% | ? | 2.8%[11.6 µM] | 79.4µM* | -13.1%
CC1(OC(=O)C2CCCC2)C(=O)C=C2C=C3CCCCN3C=C2C1=O (stereo unspecified) | -3.3 | ? | 13.2% | 5.7% | ? | ?
CCCC1=Nc2cc(C(=O)NC(C)c3ccccc3)ccc2Sc2ccc(C)cc21 (stereo unspecified) | / | 89.1µM* | -14.2% | / | -10.2% | ?
Cc1oc2c(c1C(=O)c1ccccc1)C(=O)C(=O)c1ccccc1-2 | -10.3 | 0.891µM* | 56.2µM* | ? | 20µM* | -9.7%
CC(=O)N1CCCc2cc(S(=O)(=O)N3CCC(C(=O)N(Cc4ccccc4)C(C)C)CC3)ccc21 | / | 31.2% | 0.5% | / | ? | -3.5%[60.1 µM]
COc1ccc(-c2coc3c(C)c4oc(=O)c(CCC(=O)O)c(C)c4cc23)cc1 | ? | ? | ? | ? | 50.1µM* | -40.9%
CC(C)(C)C1CCc2c(sc(NC(=O)c3cc4ccccc4c(=O)o3)c2C(N)=O)C1 (stereo unspecified) | / | 2.3% | -2.4% | / | 0.6% | -8.8%
CCc1ccc(/C=C/C(=O)c2cc(Br)ccc(=O)c2O)cc1 | -28.8 | ? | 15.8µM* | -26.6% | ? | ?
CC1CC(C)CN(S(=O)(=O)c2ccc(NC(=O)[C@@H]3CCCN3C(=O)c3cccs3)cc2)C1 (stereo partly specified) | 0.1 | -10.5% | / | -7.9% | -7.2% | -9.8%
Cc1ccc(CNC(=O)c2ccc(Cn3nc(C)c(Cl)c3C)o2)cc1 | -0.8 | ? | 50.1µM* | -33.5% | ? | -17.4%
Cc1ccc(S(=O)(=O)N2CCCC2)cc1C(=O)N1CCC(C)CC1 | -1.7 | 32.8% | 21.9% | -4.3% | -14.3% | -2.1%
COC(=O)c1cc(S(=O)(=O)N2CCN(c3ccc(C(C)=O)cc3)CC2)cn1C | 0.8 | 5.0% | 28.0% | -3.3% | -17.5% | 2.7%
CC(Oc1ccccc1)C(=O)Nc1ccccc1C(=O)OCc1cc(=O)n2nc(C3CC3)sc2n1 (stereo unspecified) | / | -18.6% | 10.9% | / | -0.7% | -11.7%[60.1 µM]
Cc1cc(C)c2c(=O)n(CC(=O)Nc3ccc(Br)c(C)c3)sc2n1 | -61.7* | ? | -0.1% | 3.2% | 5.0% | -3.7%
Cc1nc2scc(C)n2c(=O)c1S(=O)(=O)Nc1ccc(N2CCN(S(C)(=O)=O)CC2)cc1 | -4.9 | 50.1µM* | ? | -13.3% | ? | -10.8%
O=C(COC(=O)c1ccc2ncsc2c1)NC(=O)C1CCCCC1 | / | 70.8µM* | / | / | / | -26.1%
C[C@H](NC(=O)N1CCn2c1nc1ccccc12)C(=O)NCC1CCCO1 (stereo partly specified) | 4.1 | 24.1% | 18.0% | 15.6% | -7.9% | 8.9%
